In all, about 60,000 compounds went through this assay and about 370 (0.62%) were called active. Rule as the data show it: active = inhibition above about 17%; inactive = the rest. Many of the other results were omitted from the sample, so actives are more common in it than they were.

Data on 102 compounds can be found in PubChem BioAssay AID746 (The Scripps Research Institute Molecular Screening Center, 2007).

Chain of Mitogen-activated protein kinase 10 (Homo sapiens) (P53779 whole entry, looked up): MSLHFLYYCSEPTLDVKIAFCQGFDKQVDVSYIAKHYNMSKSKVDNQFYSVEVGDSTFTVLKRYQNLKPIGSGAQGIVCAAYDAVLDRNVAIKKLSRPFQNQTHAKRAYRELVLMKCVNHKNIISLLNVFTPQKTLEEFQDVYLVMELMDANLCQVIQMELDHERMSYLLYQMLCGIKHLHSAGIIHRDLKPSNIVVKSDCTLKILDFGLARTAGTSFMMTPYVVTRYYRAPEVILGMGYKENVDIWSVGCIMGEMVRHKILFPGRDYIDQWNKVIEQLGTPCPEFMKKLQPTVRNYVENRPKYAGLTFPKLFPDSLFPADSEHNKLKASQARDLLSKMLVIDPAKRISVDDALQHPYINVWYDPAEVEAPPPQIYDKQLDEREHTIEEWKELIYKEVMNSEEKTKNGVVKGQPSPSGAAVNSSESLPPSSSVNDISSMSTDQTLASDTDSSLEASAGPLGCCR

The test has as its target Mitogen-activated protein kinase 10 (Homo sapiens) (UniProt P53779). The experiment in a line: inhibition of human JNK3 enzyme – biochemical, purified enzyme, primary screen (AID 746).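 Also: 0% = DMSO and 100% = reference inhibitor.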 Conditions: purified JNK3 kinase activity, HTS; at 8 µM; active compounds read high.
The term inhibition denotes the drop in the measured response relative to a control, in per cent. As to `COc1cccc(-c2nc3n(n2)C(c2ccccc2Cl)C(C(N)=O)=C(C)N3)c1` (configuration not stated), the inhibition was 1.25% (inactive).

Consider `CCCCOc1ccc(C(=O)NCc2ccco2)cc1`, for which the inhibition was 0.41% (inactive).

Turning to `Cn1c(=O)[nH]c(=O)c2c1nc(CN1CCN(c3ccccc3F)CC1)n2CCc1ccccc1`, the inhibition was 3.94% (inactive).

On to `Cc1cccc2cc(C#N)c(N3CCCC3)nc12`, for which the inhibition is 2.01% (inactive).

With `COc1ccccc1Cc1nc(-c2ccc(C)cc2)no1`, the inhibition is 4.84% (inactive).

Turning to `CC(CCc1ccccc1)NC(=O)c1ccc(Br)o1` (configuration not stated), the inhibition is 3.4% (inactive).

Turning to `COC(=O)c1cc(C(=O)CSc2nc(C)cc(C)n2)ccc1O`, the inhibition was 1.84% (inactive).

For the compound `NC(=O)C1(N2CCCCC2)CCN(C(=O)c2ccc(C#Cc3ccccc3)o2)CC1`, the inhibition is -2.13% (inactive).

Consider `CCOc1cc2c(cc1OCC)C(C(=O)O)C(c1ccc(OC)c(O)c1)N(C)C2=O` (configuration not stated), for which the inhibition is -0.42% (inactive).

For the compound `O=C(Cn1cnc2c(cnn2-c2ccccc2)c1=O)NCc1ccccc1`, the inhibition was 3.12% (inactive).

With `CC12CN(Cc3ccccc3)CC(C)(CN(Cc3ccccc3)C1)C2=NO`, the inhibition was 1.42% (inactive).

For the compound `O=C(Nc1nsc(-c2ccccc2)n1)c1ccncc1`, the inhibition is 1.54% (inactive).

For the compound `CS(=O)(=O)N1CCCC(C(=O)N2CCOCC2)C1` (configuration not stated), the inhibition was 6.57% (inactive).

As for `CCOC(=O)c1sc(N(Cc2ccccc2)C(=O)CN2C(=O)CN(C)C2=O)nc1C`, the inhibition is 0.36% (inactive).

Consider `Cn1cnc2c1c(=O)n(Cc1c(Cl)cccc1Cl)c(=O)n2C`, for which the inhibition is 2.26% (inactive).

As for `Cc1c(CN2CCC(C)CC2)c(=O)n(-c2ccccc2)n1C`, the inhibition is 0.5% (inactive).

As to `NC(=O)CCCC1=NS(=O)(=O)c2ccccc2N1`, the inhibition was 11.7% (inactive).

For `COC(=O)c1cccc(NC(=O)CN2CCC(NC(=O)c3cc(OC)c(OC)c(OC)c3)CC2)c1`, the inhibition is 79.2% (active).

Regarding `CC1=C(C(N)=O)C(c2ccc3c(c2)OCO3)n2nc(-c3cccc(C)c3)nc2N1` (configuration not stated), the inhibition was 5.86% (inactive).

As to `Nc1nnc(SCCN2C(=O)c3ccccc3S2(=O)=O)s1`, the inhibition is -1.92% (inactive).

Turning to `COCCCn1c2nc3ccccc3nc2c2c(=O)n(Cc3ccc(Cl)cc3)c(C)nc21`, the inhibition is 3.15% (inactive).

For `Cc1ccc2oc(=O)c3cnn(CC(=O)N4CCN(c5ccccn5)CC4)c3c2c1`, the inhibition was 37.2% (active).

`Cn1c(=O)c2c(nc(SCCNS(=O)(=O)c3ccccc3)n2C)n(C)c1=O`: the inhibition is -3.56% (inactive).

For `CC(=O)Oc1ccc(C(=O)Nc2nccs2)cc1`, the inhibition is 31.3% (active).

As for `CCN(CC)P(=O)(/C(Cl)=C\Nc1c(C)n(C)n(-c2ccccc2)c1=O)N(CC)CC`, the inhibition is 4.4% (inactive).

Consider `CCOC(=O)c1ccc(COC(=O)c2cc(=O)[nH]c3ccccc23)o1`, for which the inhibition was -6.13% (inactive).

For `Cc1nnc(NC(=O)CSc2nccn2-c2cccc(C)c2C)s1`, the inhibition is -4.27% (inactive).

As for `CC(C)COC(=O)C1C2C=CC3(CN(C(C)c4ccc(Br)cc4)C(=O)C13)O2` (configuration not stated), the inhibition is -6.16% (inactive).

As to `CSc1nc(C)nc2c1c(=O)n(C)c(=O)n2C`, the inhibition was 4.34% (inactive).

For `CCOc1ccc(NS(=O)(=O)c2ccc(OCC(=O)NCCCOC)cc2)cc1`, the inhibition was -5.51% (inactive).

Consider `O=C(Nc1cc(C(F)(F)F)ccc1Cl)c1cc(C2CC2)on1`, for which the inhibition is 4.08% (inactive).

Take `COc1cccc(OCC(=O)Nc2ccccc2C(N)=O)c1`: the inhibition was 26.1% (active).

Consider `Cc1noc(C)c1S(=O)(=O)N(CC(=O)Nc1ccc2c(c1)OCCO2)c1ccc(C(C)C)cc1`, for which the inhibition is 0.66% (inactive).

Take `COc1ccccc1-c1c(C)nn2c(C)c(C(C)=O)cnc12`: the inhibition was 0.53% (inactive).

`Cc1c(C(=O)NCC2CCCO2)sc2nc(-c3ccccc3)cn12` (configuration not stated): the inhibition is -3.26% (inactive).

In the case of `CC(C)CC(=O)N=C1SC2CS(=O)(=O)CC2N1CCc1ccccc1` (configuration not stated), the inhibition was -1.83% (inactive).

Consider `Nc1nonc1C(=O)NCCc1ccccc1`, for which the inhibition is 2.83% (inactive).

As to `Cc1ccsc1CNn1cnnc1SCc1ccccc1F`, the inhibition is -1.56% (inactive).

Regarding `O=C(CCN1C(=O)c2ccccc2C1=O)Nc1ccncc1`, the inhibition is 0.63% (inactive).

Take `CS(=O)(=O)N1CCN(C(=O)Cc2ccccc2)CC1`: the inhibition was 7.69% (inactive).

For `O=C(NCc1ccco1)c1ccc(CS(=O)(=O)Cc2ccc(F)cc2)o1`, the inhibition was 2.1% (inactive).

Turning to `COc1ccc(C(=O)CSc2nccc(=O)[nH]2)cc1`, the inhibition was -1.11% (inactive).

`Cc1cc(C)n(C(=O)c2ccc(C)c(S(=O)(=O)N3CCOCC3)c2)n1`: the inhibition was 1.61% (inactive).

With `CCOC(=O)c1ccc(Nc2cc(C)nc3nc(C)nn23)cc1`, the inhibition is -10.1% (inactive).

As to `CCCC(=O)NC(C)C(c1cccs1)N1CCN(c2ccccc2)CC1` (configuration not stated), the inhibition is 0.41% (inactive).

For the compound `FC(F)(F)c1cc(-c2ccco2)nc(N2CCOCC2)n1`, the inhibition was 2.31% (inactive).

For the compound `CCOC(=O)C1CCCN(C(=O)Cn2ncc3c(=O)oc4ccc(C)cc4c32)C1` (configuration not stated), the inhibition was 0.71% (inactive).

For the compound `COc1ncnc2c1N=C1CC(C)(C)CC(N)=C1S2`, the inhibition was -12.2% (inactive).

Turning to `NC(=O)c1ccccc1NC(=O)c1ccccc1F`, the inhibition was 13.4% (inactive).

Consider `CCOC(=O)CNC(=O)CN1C(=O)CCSc2ccccc21`, for which the inhibition is -4.85% (inactive).

Consider `C=C1c2cc(CC)ccc2NC(=O)N1c1ccc(C)cc1`, for which the inhibition is -1.58% (inactive).

On to `Cc1ccc2nc3n(c(=O)c2c1)CCC3`, for which the inhibition is -2.11% (inactive).

Consider `CCCOc1ccc(C2C(C(=O)c3ccc(C)o3)=C(O)C(=O)N2CCCn2ccnc2)cc1` (configuration not stated), for which the inhibition was 42.8% (active).

For `CCC(C)Sc1nnc(-c2c[nH]c3ccccc23)n1CCOC` (configuration not stated), the inhibition was -1.71% (inactive).

Regarding `Cn1cccc1C(=O)Nc1nccs1`, the inhibition is 3.03% (inactive).

For `CCN=C1SC(CC(=O)Nc2ccc(C)cc2)C(=O)N1CC` (configuration not stated), the inhibition is 0.86% (inactive).

On to `Cc1cc(/C=N/n2cnnc2)c(C)n1-c1cccc(C(=O)O)c1`, for which the inhibition is 0.73% (inactive).

Regarding `CCN(CC)S(=O)(=O)c1ccc2nc(CSc3nnnn3-c3ccc(O)cc3)[nH]c2c1`, the inhibition is 8.62% (inactive).

`O/N=C(\c1ccc2c(c1)OCCO2)C1CCCCC1`: the inhibition is -1.18% (inactive).

Consider `Oc1ccc2nc(Cc3ccccc3)[nH]c2c1`, for which the inhibition is 5.45% (inactive).

Consider `Fc1c(F)c(C(F)(F)F)c(F)c(F)c1N1CCN(c2ccc3nnc(C(F)(F)F)n3n2)CC1`, for which the inhibition is -2.37% (inactive).

For the compound `Cc1ccccc1CSc1nnc(Cn2c(=O)sc3ccccc32)n1C`, the inhibition is 0.98% (inactive).

As for `COc1ccc(OC)c(C2N(c3ccccn3)C(=O)C3CCCN32)c1` (configuration not stated), the inhibition is 1.09% (inactive).

Turning to `CN(C)/C=C1/C(=O)Nc2ccccc21`, the inhibition was -8.06% (inactive).

Turning to `COc1ccc(-n2nc3c(c2NC(=O)Cc2cccc(C)c2)CS(=O)C3)cc1` (configuration not stated), the inhibition was 1.83% (inactive).

With `COc1cccc2c(=O)n(CC(=O)N3CCCCCC3)ccc12`, the inhibition was 1.14% (inactive).

For `COc1ccc(-c2nc3n(c2Br)CCC3)cc1`, the inhibition was -4.37% (inactive).

For the compound `O=C(CSc1nnc(-c2ccco2)o1)NCC(=O)c1ccccc1`, the inhibition was -0.03% (inactive).

On to `COc1ccc2c(c1)C=CC1(O2)N(CCO)c2ccccc2C1(C)C` (configuration not stated), for which the inhibition is -1.22% (inactive).

As to `C=CCN(c1ccc(C(N)=O)cc1)S(C)(=O)=O`, the inhibition is 4.4% (inactive).

Regarding `CCn1c(SCC(=O)c2ccc(Cl)s2)nnc1-c1cccs1`, the inhibition was -1.37% (inactive).

As for `Cc1cc(O)ccc1-c1cnc2ccccc2n1`, the inhibition was 25.6% (active).

Regarding `CC(C)n1c(SCC(=O)Nc2ccccc2N2CCCCC2)nc2c1c(=O)n(C)c(=O)n2C`, the inhibition is 0% (inactive).

Take `CCOC(=O)c1ccccc1NC(=O)CC1Nc2ccccc2NC1=O` (configuration not stated): the inhibition is -0.55% (inactive).

For `O=C1c2ccccc2-c2ncnc3c(N4CCOCC4)cc(N4CCOCC4)c1c23`, the inhibition is -9.75% (inactive).

For the compound `CSc1nsc(SC)c1NC(=O)OC1CCCCC1`, the inhibition is -12% (inactive).

Turning to `Cc1ccccc1NC(=O)c1cnn(-c2ccccc2)c1NC(=O)c1ccco1`, the inhibition was -3.45% (inactive).

Take `CCOC(=O)CSc1nnc(NC(=O)c2cccc(S(=O)(=O)N3CCCCC3)c2)s1`: the inhibition is -2.01% (inactive).

As to `COc1ccccc1NC(=O)CSc1nnc(Cn2nnc(-c3ccccc3)n2)n1-c1ccccc1`, the inhibition is -0.28% (inactive).

Consider `O=C(CN1CCN(C(=O)c2cccc(F)c2)CC1)Nc1ccccc1F`, for which the inhibition is -3.2% (inactive).

Consider `CN(C(=O)C1CCOC1)c1nnc(-c2cccnc2)s1` (configuration not stated), for which the inhibition is -0.13% (inactive).

As for `COc1ccc(CCNC(=O)CCn2c(=O)oc3ccccc32)cc1OC`, the inhibition was -2.91% (inactive).

As for `CCn1cc(C(=O)N2CCN(C3CCCCC3)CC2)c2cc(OC)c(OC)cc2c1=O`, the inhibition is -1.36% (inactive).

In the case of `O=C1NC2(CCCCC2)N=C1c1ccccc1`, the inhibition is 0.31% (inactive).

Turning to `CCCCc1nc2ccccc2c(=O)n1NC(=O)c1c(O)c2cccc3c2n(c1=O)CC3`, the inhibition is -6.2% (inactive).

Consider `CCCN1Cc2cccc(C(=O)NCc3ccccc3)c2C1=O`, for which the inhibition is 19.8% (active).

Consider `COc1ccccc1-n1cnc2cc(NS(=O)(=O)c3ccccc3)ccc21`, for which the inhibition was 4.48% (inactive).

As to `OCCCN1c2ccccc2Nc2nnc(-c3ccccc3)cc21`, the inhibition is 31.6% (active).

As to `Cc1cccn2c(=O)c3cc(C(=O)N4COCC4(C)C)n(C)c3nc12`, the inhibition was 5.99% (inactive).

Regarding `COc1ccc(Cn2cccc(NC(=O)Nc3ccc(C#N)cc3)c2=O)cc1`, the inhibition was 2.85% (inactive).

Turning to `O=C(CSCc1cccs1)N1CCCC1`, the inhibition was 5.67% (inactive).

`COC(=O)c1cc(NC(=O)CN2CCC(C(N)=O)(N3CCCCC3)CC2)cc(C(=O)OC)c1`: the inhibition was -2.8% (inactive).

On to `CCC1SC2=NCCN2C1(O)c1ccc(Cl)cc1` (configuration not stated), for which the inhibition is -0.2% (inactive).

For the compound `CCN(CC)S(=O)(=O)c1cccc(C(=O)NCC(=O)OCC(=O)NCc2ccccc2)c1`, the inhibition was -1.17% (inactive).

For `COc1ccccc1C(=O)N1CCN=C1SCc1cccnc1`, the inhibition is -7.75% (inactive).

As for `CCOC(=O)C1CCN(C(=O)COc2cc(C)c(Br)c(C)c2)CC1`, the inhibition was 6.51% (inactive).

Regarding `O=C(NCCN1CCOCC1)c1c(F)c(F)c(F)c(F)c1F`, the inhibition was 7.3% (inactive).

Consider `COc1ccc(N2CCN(Cc3cc(=O)oc4ccc5ccccc5c34)CC2)cc1`, for which the inhibition was 11.2% (inactive).

For `CCOCCCNS(=O)(=O)Cc1ccccc1`, the inhibition was 1.76% (inactive).

Take `Nc1nnc(C2CCCC2)s1`: the inhibition was -0.19% (inactive).

In the case of `CCN1CCN(C(=O)CN(C)S(=O)(=O)c2ccc(OC)cc2)CC1`, the inhibition is -5.84% (inactive).

Regarding `O=P(c1cccs1)(c1cccs1)c1cccs1`, the inhibition was -3.85% (inactive).
